For one experiment, the system named is Klebsiella pneumoniae. Particulars: Concentration 32 ug.mL-1; ASSAY_TEST Inhibition of Bacterial Growth; detection method Absorption (OD600); MEDIA CAMHB; plate type 384well; NBS; CORNING #3640; time 18 hr.
The test system of another experiment is Candida albicans. Particulars: 32 ug/mL.
The next experiment has as its system Cryptococcus neoformans. To be noted: Concentration 32 ug.mL-1; ASSAY_TEST Inhibition of Fungal Growth; detection method Resazurin; Absorption (OD600-OD570); plate type 384well; NBS; CORNING #3640.

Results with a measured potency or affinity are listed apart.

On to `CC(C)(CO)[C@@H](O)C(=O)NCCC(=S)NCCc1ccccc1`, for which the Inhibition was 23.06% in the experiment with Klebsiella pneumoniae, -0.77% with Candida albicans and 0.82% in the experiment with Cryptococcus neoformans.
For `C#CCNC(=O)[C@H](O)C(C)(C)CO`, the values for the Inhibition in the experiment with Klebsiella pneumoniae, in the experiment on Candida albicans and in the experiment with Cryptococcus neoformans were 17.37%, -0.84% and -0.61%, respectively.
Taken in the same sequence, the figures for `CC(C)(CO)C(O)C(=O)NCCCOP(=O)(O)OCC1OC(n2ccc(N)nc2=O)C(O)C1O` (centres undefined) were 14.41%, 3.26% and -6.1%.
As for `CCCCCCNNC(=O)CCNC(=O)[C@H](O)C(C)(C)CO`, the Inhibition is 13.13% in the experiment on Klebsiella pneumoniae, -0.25% in the experiment with Candida albicans and 3.11% in the experiment with Cryptococcus neoformans.
For `CC(C)(CO)[C@@H](O)C(=O)N/C=C/C(=O)NCCc1ccccc1`, the Inhibition in the experiment with Klebsiella pneumoniae is 27.58%; in the experiment on Candida albicans, 6.96%; in the experiment on Cryptococcus neoformans, -6.96%.
On to `CC(C)(C)C(O)C(=O)NCCC(=O)NCCc1ccccc1` (centres undefined), for which the results for the Inhibition with Klebsiella pneumoniae, in the experiment with Candida albicans and in the experiment with Cryptococcus neoformans were 24.7%, 0.67% and -0.45%, respectively.
Taken in the same sequence, the figures for `CC(C)(CO)[C@H](O)C(=O)NCCC(=O)OCc1cn(C[C@H]2O[C@@H](n3ccc(N)nc3=O)[C@H](O)[C@@H]2O)nn1` were 19.86%, 3.13% and -1.73%.
In the same order, the values of `CC(C)(CO)[C@H](O)C(=O)NCCC(=O)NCc1cn(C[C@H]2O[C@@H](n3ccc(N)nc3=O)[C@H](O)[C@@H]2O)nn1` are 19%, 2.72% and -1.6%.
For the compound `CC(C)(CO)[C@H](O)C(=O)NCCc1cn(C[C@H]2O[C@@H](n3ccc(N)nc3=O)[C@H](O)[C@@H]2O)nn1`, the Inhibition with Klebsiella pneumoniae was 11.31%; in the experiment with Candida albicans, 0.57%; in the experiment with Cryptococcus neoformans it was -3.52%.
Taken in the same sequence, the figures for `CC(C)(CO)[C@H](O)C(=O)NCc1cn(C[C@H]2O[C@@H](n3ccc(N)nc3=O)[C@H](O)[C@@H]2O)nn1` were 7.03%, -0.48% and 6.11%.
Take `CCCCCCCNC(=O)CCNC(=O)C(O)C(C)(C)C` (centres undefined): the Inhibition amounted to 17.81% with Klebsiella pneumoniae, 1% in the experiment with Candida albicans and 0.36% in the experiment on Cryptococcus neoformans.
In the same order, the values of `CC(CC(=O)NCCc1ccccc1)NC(=O)[C@H](O)C(C)(C)CO` (some centres undefined) are 21.7%, 3.05% and 2.32%.
In the case of `CC(C)(CO)[C@@H](O)C(=O)NCCC(=O)NNCc1ccccc1`, the results for the Inhibition in the experiment with Klebsiella pneumoniae, in the experiment with Candida albicans and in the experiment on Cryptococcus neoformans were 28.52%, 4.15% and -4.98%, respectively.
In the same order, the values of `CC(C)(COP(=O)(O)O)[C@@H](O)C(=O)NCCC(=O)NCCc1ccccc1` are 20.53%, 1.57% and 21.44%.
Taken in the same sequence, the figures for `CCCCCCCNC(=S)CCNC(=O)[C@H](O)C(C)(C)CO` were 15.93%, 2.87% and -3.35%.
`CC(C)(CO)[C@H](O)C(=O)NCCCc1cn(C[C@H]2O[C@@H](n3ccc(N)nc3=O)[C@H](O)[C@@H]2O)nn1`: the Inhibition in the experiment on Klebsiella pneumoniae is 15.48%; in the experiment on Candida albicans it was 1.6%; with Cryptococcus neoformans, -4.03%.
`CC(C)(CN)C(O)C(=O)NCCC(=O)NCCc1ccccc1` (centres undefined): the Inhibition with Klebsiella pneumoniae was found to be 28.43%; in the experiment with Candida albicans, 3.05%; in the experiment on Cryptococcus neoformans, 42.65%.
Taken in the same sequence, the figures for `CCCCCCCNS(=O)(=O)CCNC(=O)[C@H](O)C(C)(C)CO` were 15.06%, -2.91% and 2.56%.
